Inhibition data for 4 molecules are collected here from ChEMBL document CHEMBL1961873, “Compounds: GSK PKIS; Assays: Nanosyn kinase panel” (2012).

Experiment [1] addresses Tyrosine-protein kinase SYK (Homo sapiens) (UniProt P43405). Conditions: at 1 µM.
The target of experiment [2] is T1, Tyrosine-protein kinase Tec (Homo sapiens) (UniProt P42680).
T1 sequence (whole entry): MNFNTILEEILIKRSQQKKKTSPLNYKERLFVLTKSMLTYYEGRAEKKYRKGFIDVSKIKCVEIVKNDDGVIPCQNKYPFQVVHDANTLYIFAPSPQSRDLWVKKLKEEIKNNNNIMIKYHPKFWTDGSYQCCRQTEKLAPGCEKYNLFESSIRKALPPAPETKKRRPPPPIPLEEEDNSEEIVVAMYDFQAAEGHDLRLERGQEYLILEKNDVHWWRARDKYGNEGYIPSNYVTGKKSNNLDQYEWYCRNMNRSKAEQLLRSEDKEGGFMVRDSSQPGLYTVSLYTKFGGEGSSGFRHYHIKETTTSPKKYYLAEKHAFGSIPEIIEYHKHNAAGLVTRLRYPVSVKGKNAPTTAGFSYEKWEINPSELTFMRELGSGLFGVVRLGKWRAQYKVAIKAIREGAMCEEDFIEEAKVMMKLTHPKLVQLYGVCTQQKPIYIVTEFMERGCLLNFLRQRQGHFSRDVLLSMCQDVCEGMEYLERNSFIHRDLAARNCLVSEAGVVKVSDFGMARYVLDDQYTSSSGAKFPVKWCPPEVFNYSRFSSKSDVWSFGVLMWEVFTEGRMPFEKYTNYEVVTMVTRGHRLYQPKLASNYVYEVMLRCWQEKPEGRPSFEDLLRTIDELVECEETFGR
Conditions: at 0.1 µM.

Experiment [3] has as its target T1, Tyrosine-protein kinase Tec (Homo sapiens). The conditions noted are these: at 1 µM.
Experiment [4] deals with Angiopoietin-1 receptor (Homo sapiens) (UniProt Q02763). Conditions: at 0.1 µM.
The target is the same in experiment [5]. The conditions noted are these: at 1 µM.
In experiment [6] the target is T2, Non-receptor tyrosine-protein kinase TNK1 (Homo sapiens) (UniProt Q13470).
T2 sequence (whole entry): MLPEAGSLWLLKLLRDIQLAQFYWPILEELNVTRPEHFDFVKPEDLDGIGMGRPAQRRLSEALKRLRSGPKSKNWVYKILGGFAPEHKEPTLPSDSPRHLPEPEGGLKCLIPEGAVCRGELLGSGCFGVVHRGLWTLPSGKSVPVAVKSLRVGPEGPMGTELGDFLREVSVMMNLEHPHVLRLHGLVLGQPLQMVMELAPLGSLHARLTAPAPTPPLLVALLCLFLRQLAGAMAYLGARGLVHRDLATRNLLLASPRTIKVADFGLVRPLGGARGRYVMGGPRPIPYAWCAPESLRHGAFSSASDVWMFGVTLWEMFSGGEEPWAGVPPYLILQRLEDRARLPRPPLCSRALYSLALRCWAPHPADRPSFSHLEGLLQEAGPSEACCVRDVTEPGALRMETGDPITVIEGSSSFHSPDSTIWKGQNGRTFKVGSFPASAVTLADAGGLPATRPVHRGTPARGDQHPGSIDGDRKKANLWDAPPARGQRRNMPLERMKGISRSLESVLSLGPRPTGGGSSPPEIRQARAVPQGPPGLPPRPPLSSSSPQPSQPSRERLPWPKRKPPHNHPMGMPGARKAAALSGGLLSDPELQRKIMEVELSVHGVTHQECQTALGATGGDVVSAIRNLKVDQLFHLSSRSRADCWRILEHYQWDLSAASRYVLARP
Conditions: at 0.1 µM.

Experiment [7] deals with T2, Non-receptor tyrosine-protein kinase TNK1 (Homo sapiens). The conditions noted are these: at 1 µM.
For experiment [8], the target named is Activated CDC42 kinase 1 (Homo sapiens) (UniProt Q07912). Conditions: at 0.1 µM.
Experiment [9] shares this target. Conditions: at 1 µM.
The target in experiment [10] is High affinity nerve growth factor receptor (Homo sapiens) (UniProt P04629). The conditions noted are these: at 0.1 µM.
Experiment [11] shares this target. The conditions noted are these: at 1 µM.
Experiment [12] concerns the target BDNF/NT-3 growth factors receptor (Homo sapiens) (UniProt Q16620). The conditions noted are these: at 0.1 µM.
Experiment [13] has the same target. The conditions noted are these: at 1 µM.
Experiment [14] concerns the target NT-3 growth factor receptor (Homo sapiens) (UniProt Q16288). Conditions: at 0.1 µM.
Experiment [15] shares this target. The conditions noted are these: at 1 µM.
The target of experiment [16] is T3, Tyrosine-protein kinase TXK (Homo sapiens) (UniProt P42681).
T3 sequence (whole entry): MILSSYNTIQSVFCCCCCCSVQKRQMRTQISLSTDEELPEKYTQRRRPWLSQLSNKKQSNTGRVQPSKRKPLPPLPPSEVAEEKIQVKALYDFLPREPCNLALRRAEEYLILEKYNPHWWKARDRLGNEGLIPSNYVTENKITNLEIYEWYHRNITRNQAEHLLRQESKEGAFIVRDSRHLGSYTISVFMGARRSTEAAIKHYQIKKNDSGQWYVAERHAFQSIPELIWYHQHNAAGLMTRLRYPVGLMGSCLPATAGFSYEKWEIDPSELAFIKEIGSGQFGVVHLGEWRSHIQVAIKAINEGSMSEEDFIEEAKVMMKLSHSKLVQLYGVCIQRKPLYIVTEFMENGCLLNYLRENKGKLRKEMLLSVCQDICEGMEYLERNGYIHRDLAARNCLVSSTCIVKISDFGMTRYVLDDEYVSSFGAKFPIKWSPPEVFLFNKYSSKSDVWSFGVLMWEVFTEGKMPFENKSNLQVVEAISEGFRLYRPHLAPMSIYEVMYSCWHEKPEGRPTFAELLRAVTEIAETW
The conditions noted are these: at 0.1 µM.

The target in experiment [17] is T3, Tyrosine-protein kinase TXK (Homo sapiens). Conditions: at 1 µM.
Experiment [18] addresses Non-receptor tyrosine-protein kinase TYK2 (Homo sapiens) (UniProt P29597). The conditions noted are these: at 0.1 µM.
The target in experiment [19] is T4, Dual specificity protein kinase TTK (Homo sapiens) (UniProt P33981).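 Also: reported figures are mean TTK inhibition at 1 µM.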
T4 sequence (whole entry): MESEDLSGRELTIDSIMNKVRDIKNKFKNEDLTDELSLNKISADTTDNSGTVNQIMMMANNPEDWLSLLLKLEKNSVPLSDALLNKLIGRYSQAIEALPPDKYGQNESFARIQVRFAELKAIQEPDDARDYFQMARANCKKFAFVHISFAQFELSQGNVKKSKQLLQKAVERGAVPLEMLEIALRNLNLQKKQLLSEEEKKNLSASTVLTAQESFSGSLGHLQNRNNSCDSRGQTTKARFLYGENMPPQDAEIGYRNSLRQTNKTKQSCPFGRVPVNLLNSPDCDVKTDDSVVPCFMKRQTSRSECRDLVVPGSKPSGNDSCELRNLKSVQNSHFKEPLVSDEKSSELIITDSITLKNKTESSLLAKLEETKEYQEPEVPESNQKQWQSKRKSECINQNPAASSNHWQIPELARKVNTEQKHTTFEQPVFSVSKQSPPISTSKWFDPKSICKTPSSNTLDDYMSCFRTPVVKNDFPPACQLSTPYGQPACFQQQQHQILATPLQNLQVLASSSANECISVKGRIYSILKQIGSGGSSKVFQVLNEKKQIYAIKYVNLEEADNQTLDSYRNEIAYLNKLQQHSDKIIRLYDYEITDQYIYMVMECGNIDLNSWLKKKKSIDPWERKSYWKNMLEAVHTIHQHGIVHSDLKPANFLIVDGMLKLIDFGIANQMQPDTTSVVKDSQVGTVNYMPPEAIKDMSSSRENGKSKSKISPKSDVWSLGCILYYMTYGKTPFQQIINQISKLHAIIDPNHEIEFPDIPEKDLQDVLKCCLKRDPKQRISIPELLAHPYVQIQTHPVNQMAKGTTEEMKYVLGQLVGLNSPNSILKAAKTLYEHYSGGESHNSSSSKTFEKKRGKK
The conditions noted are these: at 1 µM.

Experiment [20] has as its target T5, Aurora kinase A (Homo sapiens) (UniProt O14965).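 Also: each reported value is a mean percent inhibition of Aurora-A.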
T5 sequence (whole entry): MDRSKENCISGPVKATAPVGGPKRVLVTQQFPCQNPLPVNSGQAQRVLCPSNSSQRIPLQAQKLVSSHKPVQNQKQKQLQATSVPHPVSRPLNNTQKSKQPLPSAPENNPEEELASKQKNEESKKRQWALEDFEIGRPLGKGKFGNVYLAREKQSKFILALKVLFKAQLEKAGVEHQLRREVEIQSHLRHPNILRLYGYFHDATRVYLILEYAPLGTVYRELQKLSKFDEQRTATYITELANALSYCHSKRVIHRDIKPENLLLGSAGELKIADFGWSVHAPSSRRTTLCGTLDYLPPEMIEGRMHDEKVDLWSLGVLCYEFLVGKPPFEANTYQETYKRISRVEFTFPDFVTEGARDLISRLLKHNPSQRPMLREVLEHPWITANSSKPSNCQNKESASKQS
The conditions noted are these: at 0.1 µM.

Chain of Non-receptor tyrosine-protein kinase TYK2 (Homo sapiens) (P29597 whole entry): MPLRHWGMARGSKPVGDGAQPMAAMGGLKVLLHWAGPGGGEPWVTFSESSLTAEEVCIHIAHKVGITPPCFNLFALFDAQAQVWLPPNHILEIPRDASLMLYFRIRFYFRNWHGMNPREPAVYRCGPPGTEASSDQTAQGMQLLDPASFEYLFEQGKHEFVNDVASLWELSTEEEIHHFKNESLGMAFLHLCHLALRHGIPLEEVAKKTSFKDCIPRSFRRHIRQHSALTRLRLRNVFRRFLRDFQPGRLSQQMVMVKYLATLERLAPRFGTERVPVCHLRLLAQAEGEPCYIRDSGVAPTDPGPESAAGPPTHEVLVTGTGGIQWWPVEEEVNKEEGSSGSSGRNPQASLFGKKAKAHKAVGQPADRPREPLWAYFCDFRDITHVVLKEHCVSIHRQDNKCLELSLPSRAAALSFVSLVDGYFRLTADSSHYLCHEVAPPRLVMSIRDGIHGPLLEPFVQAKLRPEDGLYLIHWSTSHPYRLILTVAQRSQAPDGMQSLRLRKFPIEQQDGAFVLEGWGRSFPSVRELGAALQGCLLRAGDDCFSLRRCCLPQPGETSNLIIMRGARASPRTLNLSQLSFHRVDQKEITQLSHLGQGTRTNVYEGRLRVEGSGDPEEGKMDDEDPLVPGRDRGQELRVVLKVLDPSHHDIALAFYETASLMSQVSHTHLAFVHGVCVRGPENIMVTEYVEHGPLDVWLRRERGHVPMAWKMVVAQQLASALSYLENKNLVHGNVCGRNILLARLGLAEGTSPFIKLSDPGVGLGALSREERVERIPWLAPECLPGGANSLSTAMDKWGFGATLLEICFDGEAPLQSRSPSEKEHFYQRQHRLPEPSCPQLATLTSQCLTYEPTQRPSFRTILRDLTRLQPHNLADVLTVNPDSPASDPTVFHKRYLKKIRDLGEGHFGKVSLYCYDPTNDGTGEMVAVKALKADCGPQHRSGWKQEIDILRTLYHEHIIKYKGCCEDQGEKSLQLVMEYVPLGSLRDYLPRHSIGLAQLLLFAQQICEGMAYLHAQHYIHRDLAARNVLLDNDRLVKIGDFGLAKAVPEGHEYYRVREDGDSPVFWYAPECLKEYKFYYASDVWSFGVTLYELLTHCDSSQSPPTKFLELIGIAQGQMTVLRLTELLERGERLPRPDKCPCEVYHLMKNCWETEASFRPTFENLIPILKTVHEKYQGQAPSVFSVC
Chain of Activated CDC42 kinase 1 (Homo sapiens) (Q07912 whole entry, looked up): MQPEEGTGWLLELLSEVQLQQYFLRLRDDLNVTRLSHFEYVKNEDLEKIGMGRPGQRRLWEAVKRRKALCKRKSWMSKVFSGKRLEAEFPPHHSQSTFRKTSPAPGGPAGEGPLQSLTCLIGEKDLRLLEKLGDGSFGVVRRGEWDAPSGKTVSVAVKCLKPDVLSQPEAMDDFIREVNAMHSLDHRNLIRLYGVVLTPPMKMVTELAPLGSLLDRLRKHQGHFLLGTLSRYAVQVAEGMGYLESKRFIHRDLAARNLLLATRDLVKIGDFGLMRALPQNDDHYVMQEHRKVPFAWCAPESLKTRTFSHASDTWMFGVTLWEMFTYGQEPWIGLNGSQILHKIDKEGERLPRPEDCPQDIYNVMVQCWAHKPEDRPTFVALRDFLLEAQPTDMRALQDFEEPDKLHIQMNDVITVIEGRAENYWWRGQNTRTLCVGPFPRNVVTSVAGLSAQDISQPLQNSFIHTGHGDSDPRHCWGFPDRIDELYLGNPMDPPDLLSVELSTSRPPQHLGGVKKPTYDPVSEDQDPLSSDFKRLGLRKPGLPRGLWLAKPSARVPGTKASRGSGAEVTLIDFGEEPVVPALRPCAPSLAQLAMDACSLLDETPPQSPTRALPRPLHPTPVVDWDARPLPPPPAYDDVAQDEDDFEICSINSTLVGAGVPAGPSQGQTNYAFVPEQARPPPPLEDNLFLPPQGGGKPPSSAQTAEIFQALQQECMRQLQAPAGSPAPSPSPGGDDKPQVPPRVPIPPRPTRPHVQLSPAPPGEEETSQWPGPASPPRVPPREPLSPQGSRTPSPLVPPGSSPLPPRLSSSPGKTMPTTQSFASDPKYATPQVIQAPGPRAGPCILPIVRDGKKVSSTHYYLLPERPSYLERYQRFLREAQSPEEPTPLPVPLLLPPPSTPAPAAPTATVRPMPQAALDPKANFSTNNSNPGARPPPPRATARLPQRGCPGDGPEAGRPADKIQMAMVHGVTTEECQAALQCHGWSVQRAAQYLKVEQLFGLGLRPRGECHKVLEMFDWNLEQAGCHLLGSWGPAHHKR
Chain of BDNF/NT-3 growth factors receptor (Homo sapiens) (Q16620 32-822 limits assumed): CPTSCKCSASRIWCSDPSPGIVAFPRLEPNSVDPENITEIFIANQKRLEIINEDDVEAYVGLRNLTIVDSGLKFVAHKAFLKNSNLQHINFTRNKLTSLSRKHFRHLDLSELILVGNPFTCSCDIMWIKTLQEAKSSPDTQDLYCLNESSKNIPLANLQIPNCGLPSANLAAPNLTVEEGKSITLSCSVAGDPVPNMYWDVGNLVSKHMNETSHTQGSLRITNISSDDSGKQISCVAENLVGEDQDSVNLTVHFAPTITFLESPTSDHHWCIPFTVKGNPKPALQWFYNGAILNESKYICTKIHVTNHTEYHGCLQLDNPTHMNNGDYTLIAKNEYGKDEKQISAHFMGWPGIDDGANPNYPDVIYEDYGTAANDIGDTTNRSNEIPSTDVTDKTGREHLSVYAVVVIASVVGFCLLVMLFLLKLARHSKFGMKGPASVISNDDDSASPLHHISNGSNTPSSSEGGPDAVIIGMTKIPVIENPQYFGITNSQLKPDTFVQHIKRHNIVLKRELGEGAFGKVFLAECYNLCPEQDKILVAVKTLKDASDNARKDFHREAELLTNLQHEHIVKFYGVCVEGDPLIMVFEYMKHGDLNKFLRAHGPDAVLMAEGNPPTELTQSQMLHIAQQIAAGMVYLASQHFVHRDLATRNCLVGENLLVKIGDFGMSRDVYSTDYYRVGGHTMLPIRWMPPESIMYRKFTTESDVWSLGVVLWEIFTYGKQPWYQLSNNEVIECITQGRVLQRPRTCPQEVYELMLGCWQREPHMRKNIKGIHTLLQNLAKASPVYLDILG
Chain of Angiopoietin-1 receptor (Homo sapiens) (Q02763 whole entry): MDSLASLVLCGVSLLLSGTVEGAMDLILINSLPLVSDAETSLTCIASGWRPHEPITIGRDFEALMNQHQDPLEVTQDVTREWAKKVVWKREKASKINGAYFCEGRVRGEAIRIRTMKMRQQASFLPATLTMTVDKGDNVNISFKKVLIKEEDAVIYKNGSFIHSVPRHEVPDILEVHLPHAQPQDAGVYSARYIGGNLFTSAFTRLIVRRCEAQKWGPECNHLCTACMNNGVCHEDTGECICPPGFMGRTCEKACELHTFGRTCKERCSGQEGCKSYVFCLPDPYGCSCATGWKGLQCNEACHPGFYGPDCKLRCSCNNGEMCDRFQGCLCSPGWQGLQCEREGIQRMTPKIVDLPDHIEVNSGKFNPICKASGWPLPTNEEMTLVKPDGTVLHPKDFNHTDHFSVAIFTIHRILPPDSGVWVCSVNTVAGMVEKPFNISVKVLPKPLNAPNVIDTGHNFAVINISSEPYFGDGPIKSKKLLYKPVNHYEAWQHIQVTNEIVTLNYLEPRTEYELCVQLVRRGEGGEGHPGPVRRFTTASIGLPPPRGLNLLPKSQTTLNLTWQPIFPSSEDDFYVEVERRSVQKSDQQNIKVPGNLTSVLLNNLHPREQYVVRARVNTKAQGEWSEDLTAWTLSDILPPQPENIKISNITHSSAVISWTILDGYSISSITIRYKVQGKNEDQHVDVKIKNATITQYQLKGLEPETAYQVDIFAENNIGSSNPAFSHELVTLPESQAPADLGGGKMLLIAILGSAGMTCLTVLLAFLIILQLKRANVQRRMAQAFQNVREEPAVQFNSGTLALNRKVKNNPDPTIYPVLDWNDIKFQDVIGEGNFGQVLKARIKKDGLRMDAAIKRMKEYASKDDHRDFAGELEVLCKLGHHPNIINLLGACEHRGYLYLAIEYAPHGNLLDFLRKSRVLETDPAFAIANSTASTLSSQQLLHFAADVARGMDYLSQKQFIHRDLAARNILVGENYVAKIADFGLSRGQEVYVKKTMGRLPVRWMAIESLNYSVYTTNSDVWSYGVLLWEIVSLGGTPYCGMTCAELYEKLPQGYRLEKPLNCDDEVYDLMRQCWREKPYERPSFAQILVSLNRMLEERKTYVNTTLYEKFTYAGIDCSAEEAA
Chain of NT-3 growth factor receptor (Homo sapiens) (Q16288 32-839 limits assumed): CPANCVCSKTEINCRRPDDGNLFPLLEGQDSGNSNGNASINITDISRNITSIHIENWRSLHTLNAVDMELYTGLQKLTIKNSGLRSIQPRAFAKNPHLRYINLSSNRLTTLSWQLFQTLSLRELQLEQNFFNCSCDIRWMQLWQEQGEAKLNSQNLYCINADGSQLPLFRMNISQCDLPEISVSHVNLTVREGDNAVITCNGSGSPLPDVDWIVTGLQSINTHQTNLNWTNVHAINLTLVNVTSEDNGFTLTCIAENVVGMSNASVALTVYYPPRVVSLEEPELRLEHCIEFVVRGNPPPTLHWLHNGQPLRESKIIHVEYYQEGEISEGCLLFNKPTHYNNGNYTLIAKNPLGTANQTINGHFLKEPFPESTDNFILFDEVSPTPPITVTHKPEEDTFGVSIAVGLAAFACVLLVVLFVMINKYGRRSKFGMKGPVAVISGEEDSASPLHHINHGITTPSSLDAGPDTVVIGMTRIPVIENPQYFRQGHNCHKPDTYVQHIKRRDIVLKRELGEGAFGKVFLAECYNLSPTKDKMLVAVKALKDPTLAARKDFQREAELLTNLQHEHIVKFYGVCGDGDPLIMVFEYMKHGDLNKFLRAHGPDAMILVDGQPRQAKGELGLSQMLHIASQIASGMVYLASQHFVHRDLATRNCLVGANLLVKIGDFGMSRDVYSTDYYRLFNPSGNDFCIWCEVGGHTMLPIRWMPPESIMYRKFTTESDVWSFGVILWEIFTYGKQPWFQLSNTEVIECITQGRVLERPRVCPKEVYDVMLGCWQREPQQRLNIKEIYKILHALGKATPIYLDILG

A word on the inhibition: it is the drop in the measured response relative to a control, in per cent. In the case of `COc1cc(Nc2ncc(-c3ccccc3)o2)cc(OC)c1OC`, the inhibition in experiment [1] is -1.68%; in experiment [2] it was -2.02%; in experiment [3], 4.55%; in [4], 0.66%; in [5] it was 5.14%; in experiment [6], 4.15%. In addition, the inhibition in experiment [7] was determined as 28.4%; in experiment [8], 0%; in experiment [9] it was 0.48%; in experiment [10], 3.35%; in [11], 23.1%; in experiment [12], 2.41%. Further, the inhibition was 28.3% in experiment [13]; 2.64% in experiment [14]; 25.2% in experiment [15]; 1.07% in [16]; 16.2% in [17]; -2.24% in experiment [18]. Also, the inhibition is -1.01% in experiment [19] and 15.7% in [20].
In the case of `O=C(Nc1n[nH]c2cc(-c3cc(F)ccc3F)ccc12)C1CC1`, the inhibition in experiment [1] turned out to be 1.24%; in [2], 2.72%; in experiment [3], 4.04%; in experiment [4] it was 3.35%; in experiment [5], 9.26%; in experiment [6], 1.68%. In addition, the inhibition is 7.03% in experiment [7]; -0.01% in experiment [8]; -0.8% in experiment [9]; 3.75% in experiment [10]; 8.4% in experiment [11]; 3.77% in [12]. The inhibition in [13] was 8.07%; in experiment [14], 3.77%; in experiment [15], 14%; in experiment [16], 2.25%; in experiment [17] it was 0.99%; in experiment [18] it was -1%. Besides, the figures for the inhibition in experiment [19] and in experiment [20] were 9.7% and 2.63%, respectively.
For the molecule `CS(=O)(=O)CCNCc1cc(-c2cc3c(Nc4ccc(OCc5cccc(F)c5)c(Cl)c4)ncnc3s2)cs1`, the inhibition in experiment [1] amounted to 1.7%; in [2], 7.25%; in experiment [3] it was 7%; in [4], 8.64%; in experiment [5], 10.7%; in experiment [6], 1.8%. Also, the inhibition in experiment [7] was 6.39%; in experiment [8], 1.66%; in experiment [9], 5.79%; in experiment [10], 2.34%; in experiment [11], 7.01%; in experiment [12] it was 3.47%. Further, the inhibition in [13] is 5.03%; in [14] it was 5.13%; in experiment [15], 3.52%; in experiment [16] it was 7.43%; in [17], 6.57%; in [18] it was -4.26%. In addition, the values for the inhibition in [19] and in experiment [20] were 9.22% and 4.18%, respectively.
Regarding `CN(C)CCOc1ccc(-c2cc(-c3ccc4c(c3)CCC4=NO)c(-c3ccncc3)o2)cc1`, the inhibition was determined as 0.74% in experiment [1]; 0.39% in experiment [2]; 1.01% in [3]; 0.77% in experiment [4]; 11.6% in experiment [5]; 2.33% in experiment [6]. Besides, the inhibition is 20.8% in experiment [7]; -1.03% in experiment [8]; 0.17% in experiment [9]; -1.52% in experiment [10]; -2.77% in [11]; -0.06% in experiment [12]. The inhibition is 1.62% in experiment [13]; 0.94% in [14]; -0.98% in experiment [15]; 0.73% in experiment [16]; 3.15% in experiment [17]; 0.89% in experiment [18]. The inhibition was found to be 1.15% in [19] and 0.13% in [20].
